This is a sample that favours compounds with a hit; in the whole collection about 11% have one here.
AMA1 RON2 block – qHTS for Inhibitors of AMA1-RON; Towards Development of Antimalarial Drug Lead: Primary Screen; AlphaScreen AMA1-biotinylated RON2 peptide binding; Potency, µM (titrated, usually from 58.2 µM), without a hit: at the highest dose activity change, negative = inhibition, hits mostly inhibitors; Plasmodium falciparum AMA1 (3D7) - RON2 peptide interaction; 0.2% of 360,000 active;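 also: 0% = vehicle wells and -100% = peptide control; nearly all actives have a fitted effect of over 45% in size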
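AMA1 (3D7) with his tag at 25 nM final met compounds first, then biotinylated RON2 peptide at 25 nM; detection used donor plus acceptor beads, 10 µg/mL apiece, read by AlphaScreen after 30 min at room temperature.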
AmpC inh no detg – qHTS Inhibitors of AmpC Beta-Lactamase (assay without detergent); 0.52% of 330,000 active; Potency, µM (doses to about 57.1 µM), without a hit: at the top dose activity change, negative = inhibition, usual class: inhibitors; AmpC nitrocefin hydrolysis, absorbance 480 nm, 0.0001% Triton;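 also: plate controls were no compound for no effect and no enzyme for full effect; nearly all actives have a fitted effect of over 20% in size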
Target sequence (P00811 whole entry, looked up): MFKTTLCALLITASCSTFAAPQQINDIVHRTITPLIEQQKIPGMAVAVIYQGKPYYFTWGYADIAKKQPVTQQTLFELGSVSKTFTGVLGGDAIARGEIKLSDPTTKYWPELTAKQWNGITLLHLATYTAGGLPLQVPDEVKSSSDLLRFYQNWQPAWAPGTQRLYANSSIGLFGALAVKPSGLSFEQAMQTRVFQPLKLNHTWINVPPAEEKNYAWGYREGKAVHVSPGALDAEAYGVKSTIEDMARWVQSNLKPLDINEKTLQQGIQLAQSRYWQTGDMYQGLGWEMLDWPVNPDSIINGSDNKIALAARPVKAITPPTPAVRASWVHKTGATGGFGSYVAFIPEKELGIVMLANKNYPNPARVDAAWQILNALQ
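20 mM phosphate pH 7.0 + 0.01% (detergent screen) or 0.0001% Triton X-100; 5.3 nM AmpC reagent; cpd preinc 15 min RT; nitrocefin (800 uM stock) to start; A480 q20 s × 4 min; Activity was normalised to no-enzyme and no-compound control wells.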
Pf growth 96h – Primary qHTS for delayed death inhibitors of the malarial parasite plastid, 96 hour incubation; P. falciparum luciferase reporter growth, 96 h; Potency, µM (series often up to 28.7 µM), for the others: at the top dose activity change, negative = inhibition, hits mostly inhibitors; 6.9% of 320,000 active; AID 504834, 2011
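Plates of compound plus infected erythrocytes (2% hematocrit, 0.05% parasitemia final) incubate 96 hours, 37 C, 5% CO2. Detection reagent added; reduced luminescence from the parasites' luciferase reporter flags inhibition.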
HCV inh – qHTS Assay for Inhibitors of Hepatitis C Virus (HCV) | Huh7.5.1 HCVcc-Cre infection, luciferase reporter, 44 h | Potency, µM (doses to about 41.8 µM), for inactives: at the top dose activity change, negative = inhibition, usual class: inhibitors | 3.4% of 340,000 active | AID 651820, 2012
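Compounds are dispensed onto cells plated 4 h earlier at 1,000 per well, with HCVcc-Cre virus (about 0.5 moi) added next. Following 44 h of culture, luminescent signal is measured for 15 sec after 15 min with substrate at room temperature.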
AmpC detergent – qHTS Inhibitors of AmpC Beta-Lactamase (assay with detergent); Potency, µM (series often up to 114 µM), for inactives: top-dose activity change, negative = inhibition, hits mostly inhibitors; P00811; 0.041% of 370,000 active; AID 485294, 2010; AmpC hydrolysis of nitrocefin, absorbance 480 nm, 0.01% Triton;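 also: 0% = no-compound wells and -100% = no-enzyme wells; nearly all actives have a fitted effect of over 25% in size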
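AmpC (5.3 nM in the dispensed reagent) in 20 mM phosphate pH 7.0 with 0.01% (detergent screen) or 0.0001% Triton X-100 was preincubated with compounds for 15 min at room temperature. Nitrocefin was then added from an 800 uM solution, and hydrolysis was followed at 480 nm.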
Pf growth 48h – Primary qHTS for delayed death inhibitors of the malarial parasite plastid, 48 hour incubation; P. falciparum luciferase growth in erythrocytes, 48 h; Potency, µM (series often up to 28.7 µM), without a hit: top-dose activity change, negative = inhibition, actives largely listed as inhibitors; 5.9% of 310,000 active
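Here the parasites carry a stable luciferase gene and grow inside erythrocytes in Albumax-based RPMI medium with compound for one erythrocytic cycle. Activity is scored as loss of luminescent signal.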
An asterisk follows results filed as active; ? = inconclusive; . = not tested or not shown; [ ] = remark or other dose. Calls follow the shape of the dose curve; as a rule, active = well fitted curve in the direction sought with a large enough effect; inconclusive = small, poorly fitted or top-dose-only effect, or another doubt; inactive = no such curve, though single readings can be large; an effect the other way counts as inactive or inconclusive. Unless noted, % is scaled to controls: 0 for no effect and ±100 for the full control effect; potency is read from the fitted curve at half-maximal effect.

SMILES	AMA1 RON2 block	AmpC inh no detg	Pf growth 96h	HCV inh	AmpC detergent	Pf growth 48h
C/C(=N\Nc1nccnc1Cl)c1ccc(O)cc1	45%	-19%	7.4µM*	3%	?	24%
Cc1ccccc1NS(=O)(=O)c1cc(OCC(N)=O)c(C)cc1Cl	8%	-25%	10µM*	0%	7%	55%
COc1ccc(-c2cc(-c3c(O)c(OC)c4occc4c3OC)[nH]n2)cc1	0%	-16%	.	32µM*	1%	.
O=C(NC1CCCC1)C(c1ccccc1)N(Cc1ccco1)C(=O)Cc1cccs1 (centres undefined)	-1%	-19%	7%	3%	-4%	-9%
O=C(Cn1nnc(-c2ccccc2)n1)N/N=C/c1cc([N+](=O)[O-])ccc1O	44%	-15%	10µM*	?	1%	9%
COc1ccc(NC(=O)CCS(=O)(=O)c2ccc3c(c2)CCCN3C(C)=O)cc1Cl	?	-8%	43%	-10%	4%	.
O=C(Cc1ccccc1[N+](=O)[O-])N1CCc2ccccc2C1	-5%	-16%	1.2µM*	1%	3%	0%
Cc1ccsc1C(=O)N1CCC(N2CCC(C(=O)NCC3CCCO3)CC2)CC1 (centres undefined)	-2%	61%	38%	-5%	-4%	4%
COc1cccc(N(CC(=O)NC2CCCC2)C(=O)CCC(=O)Nc2nccs2)c1	2%	-16%	-4%	8%	-4%	2%
O=C(NC1CCCC1)C(c1ccccn1)N(C(=O)c1csnn1)c1ccccc1Br (centres undefined)	5%	-21%	2.1µM*	0%	2%	6%
CC(C)n1ncc2c(C(=O)N3CCN(c4ccc(F)cc4)CC3)cc(-c3ccccc3)nc21	-13%	4%	12µM*	-10%	-8%	12µM*
CC1CCCC(C)N1C(=O)Cn1c(SCC(=O)NCc2ccc3c(c2)OCO3)nc2ccccc21 (centres undefined)	19%	6%	-18%	4%	-7%	6.6µM*
Cc1ccc(N)c(C)c1	-4%	-4%	?	-24%	3%	1%
CSc1ccccc1C(=O)C1CCCN(Cc2cccc(C)n2)C1 (centres undefined)	19%	38%	-5%	-9%	8%	?
Cn1c(CCN2CCOCC2)nc2cc(NC(=O)COc3ccccc3)ccc21	-3%	-1%	4%	12%	-12%	-10%
Cc1ccc2c(CN3CCN(S(=O)(=O)c4ccc5c(c4)OCCO5)CC3)cc(=O)oc2c1C	-17%	-23%	?	13µM*	-12%	9.3µM*
CCc1ccc(NC(=O)CN2C(=O)C(=O)c3ccccc32)cc1	.	.	.	.	27%	.
CN(C1CCCCC1)S(=O)(=O)c1ccc2c(c1)c(=O)c(C(=O)NCc1ccc(F)cc1)cn2C	.	.	.	.	0%	.
Nc1nc(NCCN2CCOCC2)nc(NCc2ccccc2)c1[N+](=O)[O-]	11%	33%	8.3µM*	?	2%	6.6µM*
COc1ccc(Cl)cc1NC(=O)CN(c1cc(C)cc(C)c1)S(=O)(=O)c1c(C)n[nH]c1C	.	.	.	.	4%	.
Cc1cccc(Cn2c(=O)n(Cc3ccccc3)c(=O)c3c2c2cc(C)ccc2n3C)c1	.	.	.	.	20%	.
Cc1cc(C)nc(NS(=O)(=O)c2ccc(NC(=O)C3(c4ccc([N+](=O)[O-])cc4)CCCC3)cc2)n1	6%[11.6 µM]	-28%	9.3µM*	22%	-11%	10%
CCn1c2c(c(=N)c3c1CCC3)CCC2	-1%	-13%	0.19µM*	2%	-1%	0.47µM*
NC(=O)[C@H]1O[C@@H](O)[C@H](O)[C@@H](O)[C@@H]1O	.	.	-29%	.	.	-10%
NC12CC3CC(C1)CC(CO)(C3)O2	13%	-14%	8.3µM*	-4%	-9%	0%
SMILES	AMA1 RON2 block	AmpC inh no detg	Pf growth 96h	HCV inh	AmpC detergent	Pf growth 48h
CC1CC(=O)c2cnc(NCC3CCCO3)nc2C1 (centres undefined)	-7%	-16%	9.3µM*	17%	-4%	28%
Clc1ccc2[nH]c3c(NCC4CCCO4)ncnc3c2c1 (centres undefined)	.	-20%	166%	.	-13%	?
COc1cccc(NC(=O)CN(C)C(=O)COc2ccccc2Cc2ccccc2)c1	1%	-7%	5.2µM*	-29%	5%	?
O=c1c(Cc2c(F)cccc2Cl)c(O)ccn1CCc1c[nH]c2ccccc12	-1%	-14%[2.29 µM]	5.2µM*	2%	?	?
CCC(CC)C(=O)Nc1ccc(S(=O)(=O)N2CCC(c3nc4ccccc4s3)CC2)cc1	.	.	.	.	28%	.
Cc1ccc(C(=O)Nc2nc3c(s2)CCCC3)o1	2%	-24%	13µM*	?	2%	126%
CC1(c2ccccc2)O[C@@H]2C[C@H]3[C@@H]4CCC5=CC(=O)C=C[C@]5(C)[C@@]4(F)[C@@H](O)C[C@]3(C)[C@]2(C(=O)CO)O1 (some centres undefined)	8%	89%	1.9µM*	-8%	-1%	0.83µM*
CSC1=NC2(CCN(C(=O)NC3CCCCC3)CC2)N=C1c1ccc(C)c(C)c1	.	.	.	.	20%	.
COc1ccccc1NC1=C(NC(C)=O)C(=O)c2ccccc2C1=O	16%	-9%	?	?	3%	3.7µM*
CCc1nc2ccc(C(=O)Nc3ccc(OC)c(OC)c3)cn2c1N(C)Cc1ccc(N(C)C)cc1	32µM*	.	.	.	.	.
Cc1cccc(NC(=O)CSc2nc3c(oc4ccccc43)c(=O)n2C(C)C)c1	.	.	.	.	22%	.
CCOc1ccc2c(c1)c(=O)c(C(=O)c1ccc(CC)cc1)cn2CC(=O)Nc1ccccc1C	.	.	.	.	0%	.
COC(=O)C1=C(c2c(C)noc2C)C[C@@H]2CC[C@H]1N2C(=O)N1CCC(O)(c2ccc(Cl)cc2)CC1	-1%	208%	?	-17%	-1%	6.6µM*
CCN(CC)S(=O)(=O)c1ccc(C)c(NC(=O)CN2CCN(Cc3ccccc3)CC2)c1	-18%	167%	?	-19%	-3%	?
COc1ccc(CCNC(=O)CSc2n[nH]c(-c3ccccc3Cl)n2)cc1OC	.	.	.	.	-3%	.
CC(C)(C)NC(=O)CN(Cc1cccs1)C(=O)C1COc2ccccc2O1 (centres undefined)	-18%	16%	?	12%	-2%	?
c1ccc(CSc2ccc3nnc(-c4ccccn4)n3n2)cc1	-28%	17%	?	-20%	?	?
CC(C)CCNC(=O)C12CN(Cc3ccccc3)CC1C(c1cccc([N+](=O)[O-])c1)=NO2 (centres undefined)	-25%	4%	?	35%	-8%	?

Compound activity from PubChem BioAssay.
